This note sets out measurements from ChEMBL document CHEMBL2218924, “A broad activity screen in support of a chemogenomic map for kinase signalling research and drug discovery” (Biochem J, 2013).

Assay [1] deals with T1, cGMP-dependent protein kinase 1 (Homo sapiens) (UniProt Q13976).
T1 sequence (whole entry): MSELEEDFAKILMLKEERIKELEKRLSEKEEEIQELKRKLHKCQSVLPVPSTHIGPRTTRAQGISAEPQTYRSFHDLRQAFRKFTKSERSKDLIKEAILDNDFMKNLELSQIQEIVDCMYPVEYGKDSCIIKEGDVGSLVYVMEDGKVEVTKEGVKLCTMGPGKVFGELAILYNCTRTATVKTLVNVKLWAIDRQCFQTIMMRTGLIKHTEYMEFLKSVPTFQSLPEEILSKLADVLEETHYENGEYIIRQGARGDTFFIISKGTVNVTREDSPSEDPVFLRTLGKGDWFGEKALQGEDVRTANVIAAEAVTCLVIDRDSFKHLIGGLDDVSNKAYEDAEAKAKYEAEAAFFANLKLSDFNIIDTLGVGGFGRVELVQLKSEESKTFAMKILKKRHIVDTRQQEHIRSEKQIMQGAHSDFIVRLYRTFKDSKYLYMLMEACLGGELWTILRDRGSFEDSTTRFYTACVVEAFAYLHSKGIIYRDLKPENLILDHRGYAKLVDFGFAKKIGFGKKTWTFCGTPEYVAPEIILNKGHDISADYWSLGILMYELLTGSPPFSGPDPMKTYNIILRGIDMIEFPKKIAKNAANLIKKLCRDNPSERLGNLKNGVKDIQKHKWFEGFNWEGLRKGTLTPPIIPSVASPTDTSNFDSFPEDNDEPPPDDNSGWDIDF
Particulars: at 1 µM.

For assay [2], the target named is T1, cGMP-dependent protein kinase 1 (Homo sapiens). The conditions noted are these: at 10 µM.
For assay [3] the target is unchanged. Particulars: at 1 µM. The source holds these as a separate data set.
Assay [4] has the same target. The conditions noted are these: at 10 µM. This is another data set of the same source.
The target of assay [5] is T2, MAP kinase-activated protein kinase 5 (Homo sapiens) (UniProt Q8IW41).
T2 sequence (whole entry): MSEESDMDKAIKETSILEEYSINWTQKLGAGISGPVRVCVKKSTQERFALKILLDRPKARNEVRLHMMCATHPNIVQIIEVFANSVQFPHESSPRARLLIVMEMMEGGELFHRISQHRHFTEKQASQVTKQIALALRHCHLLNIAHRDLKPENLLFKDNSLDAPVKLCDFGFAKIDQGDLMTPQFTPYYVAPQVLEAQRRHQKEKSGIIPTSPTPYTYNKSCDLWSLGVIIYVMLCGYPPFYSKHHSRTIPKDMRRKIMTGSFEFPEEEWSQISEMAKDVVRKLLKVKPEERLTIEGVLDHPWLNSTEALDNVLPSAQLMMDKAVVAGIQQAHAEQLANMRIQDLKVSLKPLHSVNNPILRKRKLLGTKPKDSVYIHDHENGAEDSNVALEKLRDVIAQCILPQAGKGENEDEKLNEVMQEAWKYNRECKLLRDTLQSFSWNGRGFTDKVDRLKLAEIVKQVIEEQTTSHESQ
Particulars: at 10 µM.

Assay [6] has as its target Serine/threonine-protein kinase N2 (Homo sapiens) (UniProt Q16513). Particulars: at 1 µM.
For assay [7] the target is unchanged. Particulars: at 10 µM.
Assay [8] deals with Tyrosine-protein kinase FRK (Homo sapiens) (UniProt P42685). Particulars: at 1 µM.
Sequence of Tyrosine-protein kinase FRK (Homo sapiens) (P42685 whole entry): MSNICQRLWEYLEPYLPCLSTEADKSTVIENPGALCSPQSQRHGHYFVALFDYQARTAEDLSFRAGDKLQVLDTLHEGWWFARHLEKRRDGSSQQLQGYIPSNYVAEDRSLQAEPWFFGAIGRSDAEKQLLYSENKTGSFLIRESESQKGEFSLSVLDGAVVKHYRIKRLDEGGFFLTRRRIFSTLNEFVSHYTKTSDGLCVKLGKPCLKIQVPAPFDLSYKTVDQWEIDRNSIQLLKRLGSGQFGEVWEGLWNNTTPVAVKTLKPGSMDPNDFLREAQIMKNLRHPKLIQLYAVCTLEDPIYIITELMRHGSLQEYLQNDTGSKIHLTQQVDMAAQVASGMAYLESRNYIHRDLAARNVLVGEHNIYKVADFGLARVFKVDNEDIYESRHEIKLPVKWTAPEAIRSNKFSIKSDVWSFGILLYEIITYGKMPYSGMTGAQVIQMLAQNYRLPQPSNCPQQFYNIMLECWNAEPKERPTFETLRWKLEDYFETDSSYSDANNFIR
Assay [9] shares this target. Particulars: at 10 µM.
Assay [10] has as its target T2, MAP kinase-activated protein kinase 5 (Homo sapiens). The conditions noted are these: at 1 µM.

Sequence of Serine/threonine-protein kinase N2 (Homo sapiens) (Q16513 whole entry, looked up): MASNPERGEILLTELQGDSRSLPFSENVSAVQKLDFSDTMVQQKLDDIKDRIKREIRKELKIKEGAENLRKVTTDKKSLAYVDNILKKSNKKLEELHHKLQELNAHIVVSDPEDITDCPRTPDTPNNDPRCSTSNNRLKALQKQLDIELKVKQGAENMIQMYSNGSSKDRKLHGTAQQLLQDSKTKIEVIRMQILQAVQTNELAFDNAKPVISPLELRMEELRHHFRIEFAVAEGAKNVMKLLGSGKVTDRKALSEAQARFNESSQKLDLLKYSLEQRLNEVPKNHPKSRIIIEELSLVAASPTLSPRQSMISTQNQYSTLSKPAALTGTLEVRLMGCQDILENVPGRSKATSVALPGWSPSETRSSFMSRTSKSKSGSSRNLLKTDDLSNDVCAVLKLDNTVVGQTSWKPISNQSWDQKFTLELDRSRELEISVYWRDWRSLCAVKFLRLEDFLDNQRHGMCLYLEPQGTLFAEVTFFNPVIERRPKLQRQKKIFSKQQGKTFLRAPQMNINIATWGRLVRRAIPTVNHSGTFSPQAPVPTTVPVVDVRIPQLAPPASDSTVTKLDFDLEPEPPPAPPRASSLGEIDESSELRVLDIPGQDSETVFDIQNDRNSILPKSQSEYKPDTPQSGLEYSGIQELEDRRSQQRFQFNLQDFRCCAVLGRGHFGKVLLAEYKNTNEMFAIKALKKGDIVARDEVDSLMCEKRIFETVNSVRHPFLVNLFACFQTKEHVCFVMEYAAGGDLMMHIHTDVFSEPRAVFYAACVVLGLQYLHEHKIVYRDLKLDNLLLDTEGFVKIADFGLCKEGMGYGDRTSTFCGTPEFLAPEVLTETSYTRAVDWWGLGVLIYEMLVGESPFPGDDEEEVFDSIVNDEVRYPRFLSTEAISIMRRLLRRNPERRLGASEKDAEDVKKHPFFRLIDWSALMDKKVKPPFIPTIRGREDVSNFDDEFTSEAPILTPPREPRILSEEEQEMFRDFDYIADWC

For `O=C(CCCc1ccc(-c2ccccc2F)cc1)Nc1ccc(O)cc1`, the residual activity in [1] came to 98%; in assay [2], 100%; in [3] it was 97%; in assay [4] it was 72%; in [5], 64%; in assay [6] it was 100%. The figures for the residual activity in assay [7], in [8] and in assay [9] were 79%, 97% and 112%, respectively.
Take `O=S(=O)(NCCNC/C=C/c1ccc(Br)cc1)c1cccc2cnccc12`: the residual activity in [1] was found to be 4%; in assay [2] it was 4%; in [3], 4%; in assay [4] it was 4%; in [6] it was 26%; in assay [7] it was 4%.
For `COc1cc2nccc(Oc3ccc(NC(=S)NC(=O)c4ccccc4C)cc3)c2cc1OC`, the residual activity in [1] is 97%; in [2], 97%; in [3], 69%; in [4], 66%; in assay [10], 70%; in assay [5], 79%. Further, the residual activity in assay [6] stood at 90%; in assay [7], 88%; in assay [8] it was 6%; in assay [9] it was 1%.
Turning to `O=C1Nc2ccc(Cl)cc2/C1=C/c1cc(Cl)c(O)c(Cl)c1`, the residual activity was 84% in [1]; 79% in assay [2]; 79% in assay [3]; 44% in assay [4]; 95% in assay [10]; 17% in assay [5]. The residual activity in assay [6] is 99%; in [7] it was 94%; in assay [8] it was 56%; in assay [9], 5%.
Consider `CN(C)S(=O)(=O)c1ccc2c(c1)/C(=C/c1cc3c([nH]1)CCCC3)C(=O)N2`, for which the residual activity in [1] was 99%; in assay [3], 89%; in [4], 80%; in assay [6] it was 95%; in assay [7] it was 82%; in assay [8], 54%. Also, the residual activity in [9] was 48%.
For `Nc1ncnc2c1c(-c1ccc(Oc3ccccc3)cc1)cn2C1CCCC1`, the residual activity worked out at 102% in [1]; 96% in assay [2]; 82% in assay [3]; 72% in assay [4]; 90% in assay [10]; 46% in assay [5]. Also, the residual activity in assay [6] was determined as 87%; in assay [7] it was 100%; in [8], 2%; in assay [9] it was 2%.
With `COc1ccc2c(c1)c(C1=C(c3c[nH]c4ccccc34)C(=O)NC1=O)cn2CCCN(C)C`, the residual activity in assay [2] amounted to 28%; in [3], 64%; in [4], 22%; in [6], 68%; in [7] it was 25%; in assay [8], 97%.
Take `O=c1cc(N2CCOCC2)oc2c(-c3ccccc3)cccc12`: the residual activity in assay [3] was 80%; in [4], 81%.
In the case of `O=C1Nc2ccccc2/C1=C\c1c(Cl)[nH]c2ccccc12`, the residual activity in assay [2] was found to be 84%; in assay [4] it was 72%; in assay [8], 83%; in [9], 73%.
Turning to `O=C(O)/C=C/c1cc(Br)c(Br)c(Br)c1Br`, the residual activity in assay [1] is 94%; in [2], 65%; in assay [3], 82%; in assay [4] it was 32%; in assay [10], 83%; in assay [5], 28%. Besides, the results for the residual activity in assay [7], in assay [8] and in assay [9] were 38%, 102% and 86%, respectively.
Take `O=C(Nc1nc2ccccc2n1CCN1CCOCC1)c1cccc([N+](=O)[O-])c1`: the residual activity in assay [1] is 100%; in assay [2] it was 101%; in assay [3] it was 83%; in assay [4] it was 88%; in assay [6], 78%; in [7] it was 115%.
In the case of `O=C1Cc2c([nH]c3ccc(Br)cc23)-c2ccccc2N1`, the residual activity was 98% in assay [1]; 97% in [2]; 83% in [3]; 74% in assay [4]; 97% in [10]; 70% in assay [5]. In addition, the residual activity in assay [6] stood at 60%; in assay [7], 26%; in assay [8] it was 68%; in assay [9], 40%.
In the case of `CCCCc1c(-c2ccc(OC)cc2)[nH]c2nccnc12`, the residual activity in [2] worked out at 116%; in assay [3] it was 107%; in assay [10], 73%; in [5], 108%; in [6], 88%; in assay [7], 76%. Further, the values for the residual activity in [8] and in assay [9] were 60% and 51%, respectively.
`CC(C)(C)n1nc(Cc2cccc3ccccc23)c2c(N)ncnc21`: the residual activity in [1] worked out at 109%; in [2], 97%; in assay [3] it was 86%; in assay [4] it was 95%; in [10] it was 75%; in assay [5], 33%. Moreover, the values for the residual activity in assay [8] and in assay [9] were 26% and 0%, respectively.
For `Nc1n[nH]c2nc3ccccc3nc12`, the residual activity was found to be 88% in assay [2]; 59% in assay [4]; 95% in assay [10]; 74% in assay [7]; 98% in [8]; 92% in assay [9].
In the case of `Nc1ncnc2[nH]nc(Nc3ccc(F)cc3)c12`, the residual activity came out at 100% in assay [1]; 79% in [2]; 95% in assay [3]; 79% in assay [4]; 109% in assay [10]; 91% in assay [5]. For the same compound, the residual activity in assay [6] is 107%; in assay [7] it was 80%; in [9] it was 38%.
With `COc1cc2nccc(Oc3ccc(NC(=O)Nc4cc(C)on4)c(Cl)c3)c2cc1OC`, the residual activity in assay [1] came to 101%; in assay [2] it was 97%; in [3] it was 105%; in assay [10], 99%; in [5], 70%; in assay [6], 97%. In addition, the figures for the residual activity in assay [7], in assay [8] and in assay [9] were 108%, 2% and -3%, respectively.
Regarding `CSc1nc(-c2ccc(F)cc2)c(-c2ccnc(NC(C)c3ccccc3)c2)[nH]1` (stereo not given), the residual activity was determined as 85% in [1]; 86% in [2]; 84% in assay [4]; 94% in [7]; 90% in assay [8]; 94% in assay [9].
Regarding `CCCC(=O)Oc1ccc2[nH]c(C(=O)c3cc4ccccc4[nH]3)cc2c1`, the residual activity in assay [1] was 101%; in assay [2], 127%; in assay [3] it was 79%; in assay [4] it was 78%; in assay [10], 72%; in [5], 44%. Also, the residual activity in assay [6] stood at 86%; in assay [7], 93%; in assay [8] it was 92%; in assay [9], 85%.
For `COc1ccc(-c2cnc3c(-c4ccsc4)cnn3c2)cc1`, the residual activity in assay [1] came to 88%; in assay [2], 90%; in assay [3], 99%; in assay [4] it was 99%; in assay [10] it was 93%; in assay [5], 84%. Besides, the figures for the residual activity in assay [6] and in [7] were 95% and 130%, respectively.
For the compound `CC(C)c1nn(-c2c(Cl)cccc2Cl)c2nc(Cc3ccc(OCCO)cc3)[nH]c(=O)c12`, the residual activity stood at 103% in [1]; 102% in [2]; 91% in assay [3]; 48% in assay [4]; 73% in assay [5]; 89% in assay [6]. For the same compound, the figures for the residual activity in [7], in assay [8] and in [9] were 91%, 72% and 35%, respectively.
With `Cc1cc(C)c(/C=C2\C(=O)Nc3ccccc32)[nH]1`, the residual activity worked out at 104% in assay [1], 103% in [2], 78% in assay [4] and 78% in assay [10].
In the case of `NC(=O)Nc1sc(-c2ccc(F)cc2)cc1C(N)=O`, the residual activity is 87% in assay [1]; 73% in assay [2]; 84% in [3]; 43% in assay [4]; 96% in [10]; 58% in assay [5]. The residual activity was determined as 82% in [6], 27% in assay [7], 63% in assay [8] and 19% in assay [9].
Turning to `O=C1NC(=O)C(c2c[nH]c3ccccc23)=C1c1c[nH]c2ccccc12`, the residual activity in assay [2] was 43%; in [3], 83%; in assay [4] it was 28%; in assay [10], 98%; in assay [5], 48%; in assay [6], 81%. In addition, the residual activity in assay [7] worked out at 37%; in assay [8], 80%; in assay [9], 41%.
